The supplement of paper PMC6555819

Columns and labels:
Experiment in all cases: PBM binding z-score (relative to random genomic background probes); higher = stronger binding; sequences stand for … in GC…GCGATTGACAGCGTAGAATGAAGG
[1] = system: RARb homodimer (NR concentration 270 nM)
How it was run: (§1)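 Ligand-free nuclear receptor dimers were applied to custom Agilent 4×180K protein-binding microarrays whose double-stranded probes carried direct-repeat seeds, single-nucleotide variants, half-site ablations and random human genomic background sequences in 34-nt variable regions. Incubation lasted 1 h. Binding z-scores were computed against the random background probes from regression-normalized fluorescence.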

[2] = system: RARg:RXRa (NR concentration 270 nM, RXRa partner concentration 90 nM)
How it was run: as §1

[3] = system: RARg homodimer (NR concentration 270 nM)
How it was run: as §1

[4] = system: RXRa DBDmut IVT, anti-RXR (DBD mutation: RXRa K156A/R161A, NR concentration 90 nM)
How it was run: as §1

[5] = system: RXRa homodimer (NR concentration 180 nM)
How it was run: as §1

[6] = system: THRa:RXRa (NR concentration 90 nM, RXRa partner concentration 90 nM)
How it was run: as §1

[7] = system: THRa homodimer (NR concentration 90 nM)
How it was run: as §1

[8] = system: VDR homodimer (NR concentration 270 nM)
How it was run: as §1

Row | Sequence | PBM binding z-score [1] | PBM binding z-score [2] | PBM binding z-score [3] | PBM binding z-score [4] | PBM binding z-score [5] | PBM binding z-score [6] | PBM binding z-score [7] | PBM binding z-score [8]
1 | GCGACTGGGGCATCAGCAGGTTACGATAACTTAA | 0.928 | 0.837 | 0.545 | -0.13 | 0.313 | 0.816 | -0.273 | -0.435
2 | GCTTACGGGTCAGAGGTTATAGCATGAATAGAAT | 2.66 | 4.85 | 3.51 | 1.24 | 6.16 | 2.66 | -0.0589 | 0.979
3 | TCTCGGAGGACACGATGGTCAGAGCTTTCCAGAG | 0.682 | 0.274 | 1.24 | 0.266 | 0.00404 | 1.05 | 0.363 | -0.307
4 | TTACCAAGGTGAAAGGTCGTCGATGCACGCCTTG | 2.78 | 4.43 | 2.22 | 0.201 | 6.2 | 3.55 | 0.956 | 0.709
5 | ATCTCTAGGTAAAGATAGTTCTGTGAATGCAAAT | -0.0245 | 0.131 | 0.453 | 0.28 | 0.154 | 0.478 | 0.132 | 0.175
6 | ATCGATAGGTCGACGAGGTGAGTATACACCGTTT | 0.959 | 1.8 | 1.82 | 0.0347 | 1.67 | 2.59 | 0.488 | 0.231
7 | TCATATAGGTAAAGGTGAAAGGCGAACGATATGA | 1.51 | 1.67 | 1.39 | 0.748 | 2.24 | 1.7 | -0.314 | -0.263
